L3MBTL1 inh = blocks human L3MBTL1; AlphaScreen L3MBTL1–H3K9me1 peptide binding; Q9Y468; 230,000 tested, 0.66% active; Potency, µM (highest dose often 57.1 µM), without a hit: top-dose activity, negative = inhibition, actives largely listed as inhibitors; also: % is scaled to controls: 0 for no effect and ±100 for the full control effect; nearly all actives have a fitted effect of over 60% in size
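AlphaScreen assay: L3MBTL1 (50 nM final) was preincubated 30 min at room temperature with biotinylated H3(1-15)K9me1 peptide (75 nM final), then 30 min with library compounds; streptavidin donor and nickel chelate acceptor beads (10 ug/mL final) added, 30 min dark.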
BAZ2B inh = BAZ2B (human) inhibition | AlphaScreen BAZ2B-H3K14Ac peptide displacement | Potency, µM (top dose mostly 114 µM), inactives show at the highest dose activity change, negative = inhibition, usual class: inhibitors | 360,000 tested, 4.4% active; also: % is scaled to controls: 0 for no effect and ±100 for the full control effect; nearly all actives have a fitted effect of over 60% in size
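Complex of BAZ2B and biotin-H3K14Ac (50 nM apiece) forms over 30 min at RT, then faces library compounds up to 110 uM for another 30 min; AlphaScreen beads added, 20 min dark incubation, luminescence read.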
G9a block = inhibitors of human histone lysine methyltransferase G9a. Q96KQ7. G9a H3K9 monomethylation, AlphaScreen, 2 h. Potency, µM (titrated, usually from 102 µM), inactives show top-dose activity, negative = inhibition, hits mostly inhibitors. 350,000 tested, 8.8% active; also: % is scaled to controls: 0 for no effect and ±100 for the full control effect; nearly all actives have a fitted effect of over 75% in size
Target sequence (Q96KQ7 913-1193 limits assumed): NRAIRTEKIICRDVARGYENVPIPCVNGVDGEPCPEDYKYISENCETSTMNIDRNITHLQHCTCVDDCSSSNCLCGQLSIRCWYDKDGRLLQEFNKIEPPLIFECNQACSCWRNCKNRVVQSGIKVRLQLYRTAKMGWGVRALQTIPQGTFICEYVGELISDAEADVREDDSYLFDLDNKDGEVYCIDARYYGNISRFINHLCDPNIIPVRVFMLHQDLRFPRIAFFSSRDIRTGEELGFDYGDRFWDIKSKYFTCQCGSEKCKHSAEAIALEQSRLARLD
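Chemiluminescent proximity detection of H3K9 monomethylation, read after 10 min bead incubation in the dark. Reaction: 20 nM G9a, 500 nM biotin-H3K9 peptide, 20 uM SAM cofactor, 2 h, room temperature, following 15 min enzyme-compound preincubation.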
HP1b binding inh = inhibitors of HP1-beta chromodomain binding to methylated histone tails; P83916; AlphaScreen HP1-beta / biotin-H3K9me3 peptide binding; Potency, µM (top dose mostly 114 µM), for inactives: at the highest dose activity change, negative = inhibition, usual class: inhibitors; 390,000 tested, 0.56% active; also: nearly all actives have a fitted effect of over 70% in size
Target sequence (P83916 whole entry, looked up): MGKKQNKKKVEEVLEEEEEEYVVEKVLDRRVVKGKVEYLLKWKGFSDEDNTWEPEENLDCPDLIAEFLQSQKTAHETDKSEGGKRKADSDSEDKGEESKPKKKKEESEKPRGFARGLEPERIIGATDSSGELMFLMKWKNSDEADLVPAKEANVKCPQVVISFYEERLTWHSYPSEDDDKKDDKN
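Compound inhibition of the preformed complex between 50 nM HP1-beta and 50 nM biotinylated H3K9me3 peptide was read by AlphaScreen. Buffer was PBS pH 7.4 with 0.01% Tween-20. Incubations ran 30 min at room temperature, with 10 ug/mL donor/acceptor beads.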
JMJD2A Tudor = blocks the human JMJD2A Tudor domain; O75164; AlphaScreen JMJD2A-Tudor / H3K4me3 peptide binding; Potency, µM (highest dose often 114 µM), without a hit: top-dose activity change, negative = inhibition, usual class: inhibitors; 390,000 tested, 4.4% active; AID 504339; also: % is scaled to controls: 0 for no effect and ±100 for the full control effect; nearly all actives have a fitted effect of over 50% in size
Sfp PPTase inh = Sfp phosphopantetheinyl transferase inhibition; AID 1490; Q9F4F7; Biochemical Sfp PPTase activity, qHTS; 310,000 tested, 3.5% active; Potency, µM, for inactives: largest response in the series, negative = inhibition, hits mostly inhibitors;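 also: the enzyme is Sfp with the accession as filed and its product quenches rhodamine fluorescence; 0% = enzyme reaction without inhibitor and -100% = no enzyme wells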
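Step 1, compound plus 15 nM Sfp-PPTase, 15 min, room temperature. Step 2, add rhodamine-CoA (5 uM) and BHQ-2-YbbR (12.5 uM). Step 3, read 525/598 nm fluorescence at 0 and 30 min.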
An asterisk follows results filed as active; ? = inconclusive; / = no result given; ! = not confirmed by another sample; [ ] = dose if it differs, or a comment. A selection: hits, their analogues and other compounds. The true share with any hit is near 12%. Calls follow the shape of the dose curve; as a rule, active = well fitted curve in the direction sought with a large enough effect; inconclusive = small, poorly fitted or top-dose-only effect, or another doubt; inactive = no such curve, though single readings can be large; an effect the other way counts as inactive or inconclusive. Potency is read from the fitted curve at half-maximal effect.

SMILES	L3MBTL1 inh	BAZ2B inh	G9a block	HP1b binding inh	JMJD2A Tudor	Sfp PPTase inh
Nn1cnnc1N/N=C/c1ccc(Cl)cc1Cl	/	?	6.4%	27.8%	-2.1%	56.2µM*
Cc1nc2sc(C(c3ccco3)N3CCc4ccccc4C3)c(O)n2n1 (stereo unspecified)	/	/	/	-6.0%	56.2µM*	/
COC(=O)c1ccc(Cn2ncc3c4sc(C)cc4n(C)c3c2=O)cc1	/	/	/	/	-15.8%	/
CCc1cc(C(=O)OC)c(NC(=O)CCC(=O)O)s1	-2.1%	8.4%	14.1µM*	?	-11.5%	20µM*
Cc1ccc(-c2nc3cnccn3c2Nc2ccc3c(c2)OCO3)cc1	-46.7%	39.8µM*	39.8µM*	?	50.1µM*	?
CC(=O)c1cccc(NC(=S)N2CCN(S(=O)(=O)c3ccc(F)cc3)CC2)c1	/	-13.5%	28.2µM*	14.2%[57 µM]	-2.6%	-19.7%
CC(=O)Oc1c(/C=C(\C#N)C(N)=O)[nH]c2ccccc12	-24.2%	-36.2%	11.2µM*	4.6%	-17.3%	7.4%
CCCCCC/C=C\CCCCCCCc1cccc(O)c1C(=O)O	/	/	2.5%[2.33 µM]	/	/	9.0%
CCCCc1nc2sc3c(SCC(=O)NCc4ccco4)ncnc3c2c2c1CCC2	-25.9%	?	22.5%[0.501 µM]	2.3%	-32.2%	44.7µM*
COc1ccc(/C=C/C(=O)Nc2ccc(Cl)cc2Cl)cc1	/	1.4%	-4.2%[59 µM]	15.5%	-20.6%	/
Cc1ccc(NC(=O)Cn2nc(C)n3cccc3c2=O)c(C)c1	/	-18.1%	-39.3%[59 µM]	44.0%	-21.2%	/
Cc1sc2nc(CN3CCN(c4ccc(O)cc4)CC3)[nH]c(=O)c2c1C	/	?	/	?	?	35.5µM*
Cc1ccc(C(=O)NCCCNc2ccccc2[N+](=O)[O-])cc1	-3.6%	?	56.2µM*	0.7%	89.1µM*	8.7%
c1cncc(CSc2ccc(-c3cccnc3)nn2)c1	/	-0.5%	-6.6%	47.0%	-9.0%	15.8%
CC1=C(c2ccc(C(C)C)cc2)S(=O)(=O)N=C1N1CCC(C(=O)NCCc2ccco2)CC1	/	-11.4%	-0.9%[59 µM]	-15.2%	-9.7%	/
CCOCCCn1c(=NC(=O)c2cccnc2)c(C(=O)OCC)cc2c(=O)n3ccccc3nc21	-0.3%	-27.5%	1.9%[59 µM]	10.0%	50.1µM*!	16.0%
COc1ccc(C(=O)Cn2c(=O)n3nc(CCn4nc(C)cc4C)nc3c3cc(OC)c(OC)cc32)cc1	/	-7.6%	2.2%[59 µM]	6.2%	-9.0%	/
COC(=O)[C@@]1(Cc2ccccc2)[C@H]2c3cc(C(=O)N4CCCC4)n(CCSCCO)c3C[C@H]2CN1C(=O)c1ccccc1	-10.4%	?	25.1µM*	/	/	-8.4%
CC1CCN(C(=O)CSc2nnc(CN3CCOCC3)n2-c2ccccc2)CC1	-0.2%	-1.6%	-29.4%[12.7 µM]	30.8%	-0.6%	70.8µM*
COc1ccc2cc(C(c3nnnn3Cc3ccc(F)cc3)N3CCCCCC3)c(=O)[nH]c2c1 (stereo unspecified)	/	42.2%	?	29.3%	-25.6%	17.8µM*
N#Cc1c(-c2ccco2)cc(C2CC2)nc1SCC(=O)c1ccccc1	-4.0%	-1.3%	?	31.8%	0.0%	35.5µM*
COc1cccc(CNc2ccc3c(c2)nc(C)n3C)c1OC	-5.3%	-25.5%	35.5µM*	24.7%	-18.3%	5.2%
Cc1ccc(C#N)c(SCc2ccccc2F)n1	121.2%	140.8%	/	263.9%	208.4%	-18.1%
CCCc1cc2c(-c3ccccc3)cc(=O)oc2cc1OCc1ccc(C(=O)O)o1	-0.4%	?	44.7µM*	?	-19.5%[11.4 µM]	-29.4%
N#Cc1c(NC(=O)c2cnn3cccnc23)sc2c1CCCC2	-6.4%	-15.6%	39.8µM*	-4.9%	-6.9%	44.7µM*
SMILES	L3MBTL1 inh	BAZ2B inh	G9a block	HP1b binding inh	JMJD2A Tudor	Sfp PPTase inh
CCc1ccc(Cn2nnc3c(=O)[nH]c(C4CCCN(C(=O)c5cccc(Cl)c5)C4)nc32)cc1 (stereo unspecified)	/	-16.7%	-34.1%[59 µM]	16.3%	?	/
CC(NS(=O)(=O)c1ccc2c(c1)C(=O)c1cc(S(=O)(=O)NC(C)C(=O)O)ccc1-2)C(=O)O (stereo unspecified)	/	-20.2%	28.2µM*	?	10µM*	-3.6%
CCOc1ccccc1NC1=C(Cl)C(=O)N(c2ccc(OC)cc2)C1=O	-4.4%	?	?	-5.0%	?	-22.3%
CCOc1ccc(-c2cn3nc(CC(C)C)sc3n2)cc1	/	0.9%	2.6%[59 µM]	49.3%	-0.3%	/
CCN(C(=O)c1sc2nc3n(c(=O)c2c1C)CCCCC3)c1ccccc1F	/	-34.4%	8.91µM*	57.5%	-1.6%	/
COc1ccc(-c2nc(CS(=O)(=O)CC(=O)NCc3ccc4c(c3)OCO4)c(C)o2)cc1	/	-5.0%	/	38.5%	-14.5%	-4.5%
Cc1ccc(N2CCN(C(=O)c3c4c(nc5ccccc35)C(=O)N(C3CCCCC3)C4)CC2)c(C)c1	/	-21.9%	4.7%[59 µM]	3.1%	?	/
Cc1cc(C(=O)CSc2n[nH]c(N)n2)c(C)n1-c1cccc(F)c1	/	50.1µM*	?	-18.9%	?	-12.3%
O=C(CN1C(=O)/C(=C/c2c(F)cccc2Cl)Oc2ccccc21)NCc1ccco1	5.9%	-1.8%	-10.3%	/	/	39.8µM*
Cc1ccc(S(=O)(=O)N(CC(=O)NCc2ccco2)C2CCCCC2)cc1	?	-34.0%	?	8.7%	-23.3%	-14.5%
CCSc1ccccc1C(=O)NCc1ccco1	/	-0.1%	10µM*	4.8%	-23.0%	14.5%
Cc1ccc(OCC(=O)NCCN2CCOCC2)cc1C	10.8%	-7.0%	/	20.3%	-3.5%	-12.3%
Cc1c(C(=O)N2CCCCCC2)c(S(=O)(=O)NCc2ccccc2)c(C)n1C	/	-15.8%	3.0%[59 µM]	14.5%	-16.0%	/
Cc1cc2nc(-c3ccc4c(c3)CCC4)ccn2n1	91.7%	83.3%	/	206.2%	82.2%	0.6%
